In PubChem BioAssay AID1942 (Johns Hopkins Ion Channel Center, 2009):
The campaign covered roughly 2,400 compounds. About 580 (24%) were called active. These entries were drawn from the full list. Values without a mark were called inactive.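 How the source made its calls: active means activity change at or above the mean plus 3 SD of buffer wells without dofetilide, per plate; inactive means the rest.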

biological target: Potassium voltage-gated channel subfamily KQT member 2 (Rattus norvegicus) (UniProt O88943); experiment: rat KCNQ2 channel activation by compounds alone, confirmation, counter-screen for hERG block protector project, cell-based, CHO, FluxOR thallium flux (AID 1942); details: CHO-KCNQ2 cells, FluxOR thallium flux fluorescence; at 10 µM; stronger effect = higher value;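 further: normalized value minus buffer-control mean plus three SD of buffer wells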
Sequence (O88943 whole entry, looked up): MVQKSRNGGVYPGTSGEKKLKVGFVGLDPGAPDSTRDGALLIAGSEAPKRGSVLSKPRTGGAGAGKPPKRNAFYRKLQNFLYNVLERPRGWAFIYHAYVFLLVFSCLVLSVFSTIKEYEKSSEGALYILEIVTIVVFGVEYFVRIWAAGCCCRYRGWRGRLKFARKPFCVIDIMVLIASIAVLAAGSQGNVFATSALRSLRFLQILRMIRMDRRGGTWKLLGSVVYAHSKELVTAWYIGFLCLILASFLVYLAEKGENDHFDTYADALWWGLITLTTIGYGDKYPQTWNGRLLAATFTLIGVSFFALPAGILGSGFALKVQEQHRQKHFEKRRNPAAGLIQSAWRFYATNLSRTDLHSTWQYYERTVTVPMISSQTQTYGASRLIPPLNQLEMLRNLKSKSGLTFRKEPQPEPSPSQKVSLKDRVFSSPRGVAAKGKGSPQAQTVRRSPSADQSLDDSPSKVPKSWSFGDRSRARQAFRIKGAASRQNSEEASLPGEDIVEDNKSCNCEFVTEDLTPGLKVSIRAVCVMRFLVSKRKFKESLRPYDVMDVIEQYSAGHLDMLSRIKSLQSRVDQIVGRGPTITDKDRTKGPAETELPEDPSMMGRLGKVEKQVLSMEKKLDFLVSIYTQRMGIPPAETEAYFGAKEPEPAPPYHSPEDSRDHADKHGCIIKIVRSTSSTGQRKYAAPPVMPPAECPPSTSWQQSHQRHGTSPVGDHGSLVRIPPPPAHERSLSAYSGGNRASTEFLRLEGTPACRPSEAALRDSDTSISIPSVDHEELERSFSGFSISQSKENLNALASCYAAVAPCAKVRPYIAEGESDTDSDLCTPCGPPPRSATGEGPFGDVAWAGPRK

First: O=C(O)C[C@H]1c2cc(F)ccc2S(=O)(=O)N1C1CCCCC1
Second: CC(C)Oc1cccc(C(=O)N2CCCC2)c1
The activity change, less the hit threshold of the first is higher: -10.2% for the first, -14% for the second.

First: Cc1nc(-c2nc(-c3c(C(=O)NNC(=O)c4ccc(Cl)cc4)noc3C)cs2)cs1
Second: CC(C)(C)c1csc(NNC(=O)c2ccc(Cl)cc2)n1
The activity change, less the hit threshold of the first is higher: -1.2% for the first, -7.6% for the second.

Compared with `CCc1nc(C)ccc1OCC(=O)N1CCc2c([nH]c3ccccc23)C1c1ccccn1` (stereo not drawn), `COC(=O)c1ccc(-n2c(C)nc(=O)c(-c3ccccc3)c2C)cc1` is higher in activity change, less the hit threshold: -18.2% for the first, -13.8% for the second.

Compared with `CCN(CC)c1ccc(/C=c2\sc3nnc(-c4ccccc4Cl)n3c2=O)cc1`, `CC1=NN(c2ccccc2)C(=O)C1C(=O)c1ccc(Cl)cc1` (stereo not drawn) is higher in activity change, less the hit threshold: -31.7% for the first, -0.6% for the second.

Compared with `O=C(NC(=S)NCc1ccc(-c2nc3ccccc3s2)cc1)c1ccco1`, `O=C(NC(=S)Nc1nc(-c2ccccc2)cs1)c1ccco1` is higher in activity change, less the hit threshold: -16% for the first, -0.7% for the second.

Compared with `O=C(NC(=S)Nc1nc(-c2ccc(Br)cc2)cs1)c1ccco1`, `COc1ccc(-c2csc(NC(=S)NC(=O)c3ccco3)n2)cc1` is higher in activity change, less the hit threshold: -18.5% for the first, -0.4% for the second.

Compared with `COc1ccc(-c2csc(NC(=S)NC(=O)c3ccco3)n2)cc1Br`, `Cc1ccc2nc(NC(=S)NC(=O)c3ccco3)sc2c1` is lower in activity change, less the hit threshold: -3.7% for the first, -6.5% for the second.

Compared with `Cc1ccc(C)c(N2CCN(S(=O)(=O)c3ccc(-c4ccc(=O)[nH]n4)o3)CC2)c1`, `Cc1ccc(CNS(=O)(=O)c2cc3c4c(c2)CCN4C(=O)CC3)cc1` is higher in activity change, less the hit threshold: -14.6% for the first, -11.7% for the second.

Going from `CCn1cc(CCC(=O)NCc2cccc(OC)c2OC)c2ccccc21` to `COC(=O)c1ccc(/C=C/c2ccc3cccc(OC)c3n2)cc1`, the activity change, less the hit threshold falls from -13% to -22.1%.

Going from `Cc1cc(N2CCN(C)CC2)nc(N2CCOCC2)n1` to `COc1cccc(C(=O)Nc2cccc(-c3ccc(N4CCOCC4)nn3)c2)c1`, the activity change, less the hit threshold falls from -10% to -17.8%.

First: CCN(CC)C(=O)CN1C(=O)c2cccc3cccc(c23)C1=O
Second: CC(=O)C1C(=O)c2c(cccc2[N+](=O)[O-])C1=Nc1ccccc1C (stereo not drawn)
The activity change, less the hit threshold of the first is lower: -24.8% for the first, -21.7% for the second.

Compared with `CN(C)c1oc(-c2ccccc2)nc1C#N`, `N#CC(=C1SC=CS1)c1nc(-c2ccccc2)cs1` is lower in activity change, less the hit threshold: -16.2% for the first, -21.5% for the second.

Going from `O=c1cc(O)c2sc(Nc3ccc(F)c(Cl)c3)nc2[nH]1` to `CSc1nc2c(c(=O)[nH]1)C(c1ccc(Cl)cc1)CC(=O)N2` (stereo not drawn), the activity change, less the hit threshold rises from -20.3% to -14%.

First: COc1ccc(N2CCN(CC(O)COc3ccc(F)cc3)CC2)cc1 (stereo not drawn)
Second: O=C(N/N=C/c1ccccc1[N+](=O)[O-])c1ccc(CN2CCOCC2)cc1
The activity change, less the hit threshold of the first is lower: -24.2% for the first, -14.3% for the second.

Compared with `CC1=C(C)CS(=O)N(c2ccc(S(N)(=O)=O)cc2)C1` (stereo not drawn), `Cc1cc([N+](=O)[O-])nn1CC(=O)Nc1ccc(Cl)cn1` is higher in activity change, less the hit threshold: -5.8% for the first, -1.2% for the second.

Going from `O=c1c2ccccc2nc(-c2ccccc2)n1O` to `Cc1ccc(C(=O)Nc2nc3ccccc3c(=O)s2)cc1`, the activity change, less the hit threshold rises from -9.4% to -1.3%.

Compared with `COc1cccc([C@@H]2Oc3ccc(OC)cc3C(=O)[C@H]2OC(=O)NCc2ccc3c(c2)OCO3)c1`, `Cn1nc(C(=O)Nc2ccc3c(c2)OCO3)c2ccccc2c1=O` is lower in activity change, less the hit threshold: -12.3% for the first, -16.1% for the second.

Compared with `Cc1ccc(Nc2nc(-c3cccs3)cs2)nc1`, `Cc1ccc(-c2onc3ccc(Cl)cc23)cc1` is lower in activity change, less the hit threshold: -16.1% for the first, -16.5% for the second.

First: O=C(N/N=C/c1cccs1)C(=O)Nc1cccc(Cl)c1
Second: COc1ccc(NC(=O)C(=O)NNC(=O)c2ccc(Cl)cc2Cl)cc1
The activity change, less the hit threshold of the first is lower: -12.5% for the first, -7.7% for the second.

First: CCOC(=O)c1c(N2C(=O)Nc3ccccc3N2O)n[nH]c1-c1cccc(Cl)c1
Second: Cc1ccc(C(=O)CC(=O)c2cc(Cl)ccc2O)cc1
The activity change, less the hit threshold of the first is higher: -9.4% for the first, -19.3% for the second.

First: CCCCC(CC)CNC(=O)Cn1c(=S)[nH]c2ncccc2c1=O (stereo not drawn)
Second: CC(C)CCn1c(=S)[nH]c2ncccc2c1=O
The activity change, less the hit threshold of the first is lower: -9.7% for the first, -3.7% for the second.

First: COC(=O)c1ccc(NN=Nc2ccc(C)cc2)cc1
Second: COc1ccc(C(=O)NNC(=O)C(=O)Nc2ccc(C)c(Cl)c2)cc1
The activity change, less the hit threshold of the first is lower: -4.6% for the first, -0.2% for the second.

First: C=CCNc1sc(C(=O)C(C)(C)C)c(N)c1C#N
Second: CCc1c(C)nc(SC)n(CC#N)c1=O
The activity change, less the hit threshold of the first is lower: -15.5% for the first, -14.4% for the second.

Going from `CCCCNC(=S)N/N=C/C1=CCC2CC1C2(C)C` (stereo not drawn) to `CC(NC(=O)CCCn1cc([N+](=O)[O-])cn1)c1ccccc1` (stereo not drawn), the activity change, less the hit threshold falls from -17.2% to -27%.

Going from `c1ccc2c(c1)c1ccccc1n1c(-c3ccc4c(c3)OCO4)nnc21` to `CCOc1ccc(Nc2ccc([N+](=O)[O-])c3nonc23)cc1`, the activity change, less the hit threshold rises from -10% to -4.2%.

First: Cc1nnc(SCC(=O)Nc2nccs2)n1N
Second: CC(Oc1ccc(Cl)cc1Cl)C(=O)Nc1cccnc1 (stereo not drawn)
The activity change, less the hit threshold of the first is higher: -19.4% for the first, -25.1% for the second.

`CC(C)(C)c1cc(C(=O)NNC(=O)c2ccc(Cl)cc2)no1` was tested, and the activity change, less the hit threshold was 24% (active).
With `O=C(NC(=S)Nc1nc2ccccc2s1)c1ccco1` the activity change, less the hit threshold was 40.4% (active).
In the case of `COc1ccc2nc(NC(=S)NC(=O)c3ccco3)sc2c1`, the activity change, less the hit threshold is reported as 27.9% (active).
In the case of `O=C(NC(=S)Nc1nc(-c2ccc([N+](=O)[O-])cc2)cs1)c1ccco1`, the activity change, less the hit threshold is reported as 20.1% (active).
`O=C(NC(=S)Nc1nc2ccc(F)cc2s1)c1ccco1` was tested, and the activity change, less the hit threshold was 59.7% (active).
For `Cc1ccc(-c2nc3c(Cl)cc(Cl)cc3c(=O)n2O)cc1`, the activity change, less the hit threshold was 142% (active).
`O=c1c2ccccc2nc(-c2ccc(Cl)c(Cl)c2)n1O` was tested, and the activity change, less the hit threshold was 68.4% (active).
With `O=c1c2cc(Cl)ccc2nc(-c2ccccc2)n1O` the activity change, less the hit threshold was 27.1% (active).
For `Cc1ccc(-c2nc3ccccc3c(=O)n2O)cc1`, the activity change, less the hit threshold was 6.3% (active).
In the case of `O=c1c2ccccc2nc(-c2cccc(Cl)c2)n1O`, the activity change, less the hit threshold is reported as 28.8% (active).
In the case of `Cc1ccc(-c2nc3ccc(Cl)cc3c(=O)n2O)cc1`, the activity change, less the hit threshold is reported as 104% (active).
With `O=c1c2cc(Cl)ccc2nc(-c2ccc(Cl)c(Cl)c2)n1O` the activity change, less the hit threshold was 127% (active).
In the case of `CCCCCn1c(=S)[nH]c2ncccc2c1=O`, the activity change, less the hit threshold is reported as 17.1% (active).
For `CCN(CCCn1c(=S)[nH]c2ncccc2c1=O)c1ccccc1`, the activity change, less the hit threshold was 10.4% (active).
With `O=c1c(O)c(-c2ccc3c(c2)OCO3)oc2ccccc12` the activity change, less the hit threshold was 12% (active).
With `O=c1c(O)c(-c2cccs2)oc2ccccc12` the activity change, less the hit threshold was 95.3% (active).
`O=c1c(O)c(-c2cccs2)oc2ccc(Cl)cc12` was tested, and the activity change, less the hit threshold was 111% (active).
With `COc1ccc(C(=O)NNC(=O)C(=O)Nc2ccc(C)cc2)cc1` the activity change, less the hit threshold was 22.4% (active).
For `COc1cccc(C(=O)NNC(=O)C(=O)Nc2ccc(C)c(Cl)c2)c1`, the activity change, less the hit threshold was 66.8% (active).
In the case of `COc1cccc(C(=O)NNC(=O)C(=O)Nc2cccc(Cl)c2C)c1`, the activity change, less the hit threshold is reported as 54.1% (active).
For `COc1ccc(NC(=O)C(=O)NNC(=O)C(C)Oc2ccc(Cl)cc2Cl)cc1` (stereo not drawn), the activity change, less the hit threshold was 32.6% (active).
